# Screening results: PubChem, National Center for Advancing Translational Sciences (NCATS)
# In the library only some 12% were active in any assay of this set; here they are far more common.
# G9a inh – inhibitors of human histone lysine methyltransferase G9a. Potency, µM (highest dose often 102 µM), without a hit: at the highest dose activity, negative = inhibition, hits mostly inhibitors. G9a H3K9 monomethylation, AlphaScreen, 2 h. 350,000 compounds, 8.8% hits. Q96KQ7; further: on the % scale 0 is the no-effect control and ±100 the full control effect; nearly all actives have a fitted effect of over 75% in size
# Target sequence (Q96KQ7 913-1193 limits assumed): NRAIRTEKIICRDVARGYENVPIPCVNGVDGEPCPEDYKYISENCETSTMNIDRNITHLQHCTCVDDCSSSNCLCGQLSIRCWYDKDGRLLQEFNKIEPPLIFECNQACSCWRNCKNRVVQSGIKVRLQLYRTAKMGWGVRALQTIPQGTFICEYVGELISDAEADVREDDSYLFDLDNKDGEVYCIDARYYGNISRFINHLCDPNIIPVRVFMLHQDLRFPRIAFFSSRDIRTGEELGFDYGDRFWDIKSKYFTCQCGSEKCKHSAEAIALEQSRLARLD
#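 Readings reflect AlphaScreen signal from monomethyl-H3K9 antibody detection. HMT at 20 nM; substrate b-H3K9 500 nM; cofactor SAM 20 uM; 2 h RT reaction; compounds tested as titrations in qHTS with 15 min preincubation.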
# HP1b chromo inh – blocks HP1-beta chromodomain binding to methylated histone tails; P83916; AlphaScreen HP1-beta / biotin-H3K9me3 peptide binding; Potency, µM (doses to about 114 µM), for the others: at the highest dose activity change, negative = inhibition, most hits filed as inhibitors; 390,000 compounds, 0.56% hits; further: nearly all actives have a fitted effect of over 70% in size
# Target sequence (P83916 whole entry, looked up): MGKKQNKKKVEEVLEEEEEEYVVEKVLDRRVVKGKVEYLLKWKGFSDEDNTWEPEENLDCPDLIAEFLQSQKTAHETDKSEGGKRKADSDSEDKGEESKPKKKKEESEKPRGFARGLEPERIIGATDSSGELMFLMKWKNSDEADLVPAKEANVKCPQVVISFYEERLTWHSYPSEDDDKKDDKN
#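 HP1-beta protein (50 nM final) preincubated 30 min at room temperature with biotinylated H3(1-18)K9me3 peptide (50 nM) in PBS pH 7.4, 0.01% Tween-20, then compound added for 30 min. AlphaScreen streptavidin donor/nickel chelate acceptor beads (10 ug/mL final), 30 min dark, luminescence read.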
# BAZ2B inh – BAZ2B (human) inhibition; Q9UIF8; AlphaScreen BAZ2B-H3K14Ac peptide displacement; Potency, µM (series often up to 114 µM), inactives show at the top dose activity change, negative = inhibition, actives largely listed as inhibitors; 360,000 compounds, 4.4% hits; AID 504333; further: on the % scale 0 is the no-effect control and ±100 the full control effect; nearly all actives have a fitted effect of over 60% in size
#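 In this displacement format the biotinylated H3(5-23) peptide acetylated at Lys14 serves as ligand at 50 nM, with BAZ2B at 50 nM in PBS pH 7.4 containing 0.01% Tween-20. Donor and acceptor beads are 10 ug/mL final.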
# JMJD2A Tudor inh – JMJD2A Tudor domain (human) inhibition. AlphaScreen JMJD2A-Tudor / H3K4me3 peptide binding. 390,000 compounds, 4.4% hits. Potency, µM (highest dose often 114 µM), without a hit: top-dose activity change, negative = inhibition, most hits filed as inhibitors; further: on the % scale 0 is the no-effect control and ±100 the full control effect; nearly all actives have a fitted effect of over 50% in size
# Sfp PPTase inh – Sfp phosphopantetheinyl transferase inhibition; Potency, µM, for inactives: largest response in the series, negative = inhibition, hits mostly inhibitors; 310,000 compounds, 3.5% hits; AID 1490; Biochemical Sfp PPTase activity, qHTS; Q9F4F7;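 further: the enzyme is Sfp with the accession as filed and its product quenches rhodamine fluorescence; 0% = enzyme reaction without inhibitor and -100% = no enzyme wells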
#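 Step 1, compound plus 15 nM Sfp-PPTase, 15 min, room temperature. Step 2, add rhodamine-CoA (5 uM) and BHQ-2-YbbR (12.5 uM). Step 3, read 525/598 nm fluorescence at 0 and 30 min.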
# L3MBTL1 block – inhibitors of human L3MBTL1 | Q9Y468 | AlphaScreen L3MBTL1–H3K9me1 peptide binding | Potency, µM (titrated, usually from 57.1 µM), for inactives: top-dose activity, negative = inhibition, hits mostly inhibitors | 230,000 compounds, 0.66% hits | AID 485360; further: on the % scale 0 is the no-effect control and ±100 the full control effect; nearly all actives have a fitted effect of over 60% in size
#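 AlphaScreen assay: L3MBTL1 (50 nM final) was preincubated 30 min at room temperature with biotinylated H3(1-15)K9me1 peptide (75 nM final), then 30 min with library compounds; streptavidin donor and nickel chelate acceptor beads (10 ug/mL final) added, 30 min dark.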
# Numbers without * were called inactive; ? = inconclusive; . = not tested or not shown; [ ] = dose if it differs, or a comment. The call rests on the fitted dose curve; in most records, active means well fitted curve in the direction sought with a large enough effect; inconclusive means small, poorly fitted or top-dose-only effect, or another doubt; inactive means no such curve, though single readings can be large; an effect the other way counts as inactive or inconclusive. Potency means the concentration at half of the fitted maximal effect.
SMILES,G9a inh,HP1b chromo inh,BAZ2B inh,JMJD2A Tudor inh,Sfp PPTase inh,L3MBTL1 block
Cn1c(/C(C#N)=C/c2ccc(C(F)(F)F)cc2)nc2ccccc21,27.9%[59 µM],101.3%,37.0%,21.2%,.,.
CC(=O)c1ccc(N2CCN(CC(O)COC(c3ccccc3)c3ccccc3)CC2)cc1 (stereo not given),20µM*,22.4µM*,17.8µM*,10µM*,?,.
CCc1cc(C(=O)Nc2nc(-c3ccccn3)cs2)sc1C,-7.5%[12.7 µM],27.6%,70.8µM*,?,.,-5.5%
CCN(CC)c1ccc2c(-c3ccc(S(=O)(=O)O)cc3S(=O)(=O)[O-])c3ccc(=[N+](CC)CC)cc-3oc2c1,39.8µM*,44.7µM*,7.94µM*,?,89.1µM*,.
CCOC(=O)CN1NC2(CCC(C)CC2)NC1=S (stereo not given),25.1µM*,32.8%,?,28.2µM*,35.5µM*,.
Cc1c(Nc2scc(-c3ccccc3)[n+]2-c2ccccc2)c(=O)n(-c2ccccc2)n1C,28.2µM*,?,50.1µM*,56.2µM*,?,.
CCCN1C(=O)/C(=C\C=C2/C=CN(CC)c3ccccc32)SC1=S,7.94µM*,?,?,?,7.08µM*,7.6%
CC(=O)c1sc2nc(CSc3nncn3C)[nH]c(=O)c2c1C,-49.9%,0.3%,-31.1%,-9.6%,-2.8%,7.2%
CC1=NCCN1S(=O)(=O)c1cc([N+](=O)[O-])ccc1Cl,44.7µM*,-15.6%,-13.8%,-1.0%,13.7%,0.4%
O=C(NCCN1CCCCCC1)C1CCC(CNS(=O)(=O)c2cccc3cccnc23)CC1 (stereo not given),44.7µM*,25.4%,-31.9%,?,6.8%,.
COC(=O)c1c(SC)nc2ccccc2c1OCc1ccc(C)cc1,94.8%[59 µM],118.0%,197.7%,128.2%,.,.
COc1ccc(C(=O)N2CCCC(Nc3ccc(C)c(C)c3)C2)c(OC)n1 (stereo not given),44.7µM*,-10.7%,?,-35.0%,11.3%,.
COc1cc(NC(=O)CN2CCN(CC(=O)Nc3ccccc3OC)CC2)cc(OC)c1,44.7µM*,32.7%,-0.9%,-18.1%,10.8%,.
CCc1ccccc1NC(=O)Cn1c(=O)n(CCc2ccccc2)c(=O)c2sc3ccccc3c21,11.4%[59 µM],7.8%,-9.7%,1.0%,.,.
COc1cccc(-n2ccnc2SCC(=O)Nc2cc(OC)ccc2OC)c1,?,44.7µM*,28.2µM*,89.1µM*,-4.2%,?
NS(=O)(=O)c1ccc(Nc2nc(-c3cccc([N+](=O)[O-])c3)cs2)cc1,39.8µM*,2.3%,-19.5%,-20.6%,31.6µM*,-21.1%
COc1ccc(NC(=O)Nc2ccc(N(C)C)cc2)cc1,3.55µM*,?,?,-34.9%,-5.5%,-19.6%
CC/C(=C\c1ccc(N(C)C)cc1)c1ccncc1,.,?,.,22.4µM*,.,.
COc1cc2nc(N(CCCN(C)C)C(=O)c3ccc(S(=O)(=O)N4CCc5ccccc5C4)cc3)sc2cc1OC,39.8µM*,2.9%,-37.4%,-15.9%,.,-9.5%
O=C(Nc1ccccc1)c1ccc2c(O)c(S(=O)(=O)c3ccc(Cl)cc3)c(=O)[nH]c2c1,-48.2%[59 µM],6.8%,?,-31.9%,.,.
CCOC(=O)c1ccc(N2CCN(c3cc(C)ccc3C)CC2)c(NC(=O)Nc2ccccc2)c1,-2.9%[59 µM],41.6%,-0.9%,-17.1%,.,.
Cc1cccc(-c2nc(CNC(=O)c3ccco3)cs2)c1,50.1µM*,36.9%,-13.6%,-9.1%,-4.3%,.
NC(=O)NC(c1ccccc1)c1ccccc1,-0.9%[59 µM],26.1%,-0.7%,-1.1%,20.3%,.
O=C(Nc1ccc(C(F)(F)F)cc1)c1ccc2ncsc2c1,?,27.7%,2.2%,-0.7%,79.4µM*,.
CCCCCCn1cc(C(=O)O)c(=O)c2ccccc21,44.7µM*,26.7%,-34.7%,?,10.3%,-9.9%
SMILES,G9a inh,HP1b chromo inh,BAZ2B inh,JMJD2A Tudor inh,Sfp PPTase inh,L3MBTL1 block
CCc1cc(C=NC2CCCCC2)c(O)s1,12.6µM*,-9.8%,-30.9%,-35.4%[57.1 µM],-19.9%,-26.1%
Cc1c(-c2ccccc2)c(=O)oc2c(CN3CCN(C)CC3)c(O)ccc12,-30.4%[59 µM],19.7%,2.9%,-6.1%,.,.
O=C1OC2(CCCC2)OC(=O)C1=Cc1c[nH]c2ccccc12,.,41.1%,-2.1%,89.1µM*,9.3%,1.1%
COc1cccc(-c2sc3ccccc3c2-c2ccc(OCCN3CCCC3)cc2)c1,.,?,.,44.7µM*,.,-2.7%
Cc1ccccc1Nc1oc(-c2ccccc2)nc1-c1ccccc1,.,.,.,.,-23.0%,.
COc1ccc(-c2nc3c(n2O)CCc2c-3no[n+]2[O-])cc1,50.1µM*,-3.9%,-31.6%,-11.0%[11.4 µM],13.6%,.
COc1cccc(OC)c1OCCCN1CCOCC1,?,?,50.1µM*,2.51µM*,-19.7%,-5.9%
O=C(c1ccc2c(c1)N(Cc1ccccc1F)C(=O)c1ccccc1S2(=O)=O)N1CCC(Cc2ccccc2)CC1,-29.6%[59 µM],11.5%,?,-23.6%,.,.
CCC1Nc2ncnc(N3CCCCC3)c2N(Cc2ccc(Cl)cc2)C1=O (stereo not given),.,56.0%,.,?,.,-5.7%
Cc1nc2c(C(=O)NCCC(C)C)cnn2c(C)c1Cc1c(F)cccc1Cl,?,46.7%,22.0%,4.6%,.,.
Cc1ccc(C)c(NC(=O)C2CCN(c3cc(C)nc4c(-c5ccc(Cl)cc5)c(C)nn34)CC2)c1,-4.9%[59 µM],47.0%,-1.5%,3.7%,.,.
N#C/C(=C\c1ccc(N2CCOCC2)cc1)c1ccccc1,5.3%[59 µM],-0.5%,-4.6%,-30.1%,-19.3%,1.3%
Cc1nn(-c2ccccn2)c2c1-c1nc(N3CCOCC3)ncc1CC2,?,23.9%,-25.6%,-9.7%,44.7µM*,8.1%
COc1ccc(CNC(=O)c2nn(-c3ccccc3C)nc2CO)cc1,3.0%[59 µM],46.2%,1.1%,-9.1%,.,.
C=C(C)C(=O)Nc1cccc(C2=NOC3(C2)C[C@@H](C(N)=O)N(C(=O)CCCCC)C3)c1 (stereo not given in full),?,1.58µM*,1.41µM*,1.78µM*,11.4%,.
CCOc1ccc(C(O)(c2ccccc2)C(CN2CCCC2)c2ccccc2)cc1 (stereo not given),-34.0%,7.6%,-13.6%,14.1µM*,-1.0%,.
O=C(/C=C(\O)c1ccccc1)c1ccccc1O,-39.4%[2.33 µM],.,.,.,-5.5%,.
CCOc1ccc(C(=O)c2oc3ccccc3c2NC(=O)c2cc(-c3ccc(C)cc3)on2)cc1,0.2%[59 µM],45.3%,-10.7%,14.2%,.,.
CC(=O)N1CCc2cc(Br)cc(S(=O)(=O)NCCc3ccc(Cl)cc3)c21,1.9%[59 µM],47.8%,2.0%,1.7%,.,.
